We go through 40 molecules from PubChem BioAssay (Tox21).

Each structure is given as a SMILES string. Records with an inconclusive call do not appear. Entries that show only a call come without a potency. Calls of active or inactive are those of the source. The call rests on the fitted dose curve.

The test deals with Progesterone receptor (Homo sapiens) (UniProt P06401). The test is described as follows: qHTS assay to identify small molecule agonists of the progesterone receptor (PR) signaling pathway (AID 1346784). Further: nearly all actives have a fitted effect of over 30% in size. The note with it: PR-UAS-bla HEK293T, beta-lactamase FRET ratio, 16 h; series mostly up to 92.4 µM; activation: at the top concentration. From the text: U.S. Tox21 Program National Center for Advancing Translational Sciences [NCATS] NIH Chemical Genomics Center [NCGC] U.S. Environmental Protection Agency [EPA] National Institutes of Environmental Health Sciences [NIEHS] National Toxicology Program [NTP] U.S. Food and Drug Administration [FDA] […] Endocrine disrupting chemicals (EDCs) and their interactions with steroid hormone receptors like PR causes disruption of normal endocrine function. To identify the compounds that activate PR signaling, a PR-UAS-bla GripTite cell line i.e. PR-UAS-bla HEK 293T (Invitrogen, Carlsbad, CA, USA) containing a beta-lactamase reporter gene under the control of an Upstream Activator Sequence (UAS) was used to screen Tox21 10K compound library.
Sequence of Progesterone receptor (Homo sapiens) (P06401 whole entry, looked up): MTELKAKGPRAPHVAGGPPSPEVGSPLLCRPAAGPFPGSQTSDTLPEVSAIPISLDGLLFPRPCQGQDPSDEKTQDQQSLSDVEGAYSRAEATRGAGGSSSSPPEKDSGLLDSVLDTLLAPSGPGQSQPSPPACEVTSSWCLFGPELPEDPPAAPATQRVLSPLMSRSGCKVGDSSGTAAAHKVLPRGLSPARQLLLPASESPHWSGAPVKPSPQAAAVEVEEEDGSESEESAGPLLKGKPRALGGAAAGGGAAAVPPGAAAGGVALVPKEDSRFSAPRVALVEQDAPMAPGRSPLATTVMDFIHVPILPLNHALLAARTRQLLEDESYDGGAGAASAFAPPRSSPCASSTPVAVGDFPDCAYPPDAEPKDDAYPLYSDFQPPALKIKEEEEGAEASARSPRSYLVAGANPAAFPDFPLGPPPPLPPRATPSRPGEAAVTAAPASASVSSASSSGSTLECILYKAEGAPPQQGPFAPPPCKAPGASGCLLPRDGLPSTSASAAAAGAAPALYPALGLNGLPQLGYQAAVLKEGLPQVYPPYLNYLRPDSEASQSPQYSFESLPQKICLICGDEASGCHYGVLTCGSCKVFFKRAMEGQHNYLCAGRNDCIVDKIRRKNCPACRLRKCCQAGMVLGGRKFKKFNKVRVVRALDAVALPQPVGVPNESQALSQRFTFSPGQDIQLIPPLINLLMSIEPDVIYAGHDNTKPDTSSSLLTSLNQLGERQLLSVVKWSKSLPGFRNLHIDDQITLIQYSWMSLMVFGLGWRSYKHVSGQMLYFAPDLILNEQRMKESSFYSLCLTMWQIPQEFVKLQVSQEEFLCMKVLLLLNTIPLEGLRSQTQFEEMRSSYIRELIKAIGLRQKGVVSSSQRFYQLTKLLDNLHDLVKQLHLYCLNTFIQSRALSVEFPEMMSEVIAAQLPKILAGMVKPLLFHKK
Tox21 Assay Protocol Summary: PR-UAS-bla HEK 293T cells were dispensed at 3,000 cells/5 uL of assay medium containing 2% charcoal stripped FBS per well into black wall/clear-bottom 1536-well plates using a Multidrop Combi (ThermoFisher Scientific, Waltham, MA) dispenser. After the assay plates were incubated at a 37C and 5% CO2 for 6hr, 23 nL of compounds dissolved in DMSO, positive controls or DMSO only was transferred to the assay plate by a Pintool station (Kalypsys, San Diego, CA). The plates were incubated at 37C and 5% CO2 for 16hr. Then 1 uL of LiveBLAzer B/G FRET substrate was added using a BioRAPTR FRD (Flying Reagent Dispenser, Aurora Discovery, San Diego, CA). After the plates were incubated at room temperature for 2 hours, fluorescence intensity was measured by an Envision plate reader (PerkinElmer, Shelton, CT).
A general note: qHTS replaces the single test concentration by a dilution series.
Regarding `CCN(N=O)C(N)=O`, the “activation” value was -0.0957% [at 42.5 µM] (inactive).
As for `CCCCNC(=O)n1c(NC(=O)OC)nc2ccccc21`, the “activation” value was -4.1% (inactive).
For `CCCCCCCCOC(=O)c1ccccc1C(=O)OCCCCCCCC`, the Potency result is “inactive”.
Turning to `CCN(CC)C(=O)/C(Cl)=C(\C)OP(=O)(OC)OC`, the Potency result was “inactive”.
On the same count and under the same terms, next, `CN(C)C(=O)Nc1ccc(Cl)cc1`: “inactive”; `CC(C)Oc1cc(-n2nc(C(C)(C)C)oc2=O)c(Cl)cc1Cl`: “inactive”.
As to `O=C1C=CC(=O)C=C1`, the Potency entry was “inactive”.
On to `Cc1cc(Cl)ccc1OCCCC(=O)O`, for which the “activation” value was 0.0646% (inactive).
Take `C=C(C)C(=O)OCC1CO1` (stereo not given): the Potency result is “inactive”.
Turning to `O=[N+]([O-])c1cccc2ccccc12`, the Potency result was “inactive”.
Still for that read-out and setting: to `CCN(CC)C(=O)SCc1ccc(Cl)cc1` belongs “inactive”.
Take `CCCCCc1cc(O)cc(O)c1`: the “activation” value is 0.446% (inactive).
For the molecule `CCCCN(CC)c1c([N+](=O)[O-])cc(C(F)(F)F)cc1[N+](=O)[O-]`, the Potency entry is “inactive”.
On the same count and under the same terms, next, `c1cc(OCC2CO2)ccc1Cc1ccc(OCC2CO2)cc1` (stereo not given): “inactive”; `O=C(NC(=O)c1c(F)cccc1F)Nc1ccc(Cl)cc1`: “inactive”; `O=[N+]([O-])c1ccc(O)c([N+](=O)[O-])c1`: “inactive”.
The same measure, in the same setting: next, `Nc1ccc(Cl)cc1N`: “inactive”; `Cc1cccc(N)c1N`: “inactive”; `COP(=O)(OC)OC`: “inactive”.
Take `NCc1cccnc1`: the Potency result was “inactive”.
Turning to `O=C(CCl)c1ccccc1`, the “activation” value is 0.269% (inactive).
On to `C#CCOS(=O)OC1CCCCC1Oc1ccc(C(C)(C)C)cc1` (stereo not given), for which the Potency entry was “inactive”.
For `CCOP(=S)(OCC)O/N=C(\C#N)c1ccccc1`, the “activation” value was 6.62% [at 42.5 µM] (inactive).
Take `CC1(C)C(C=C(Cl)Cl)C1C(=O)OC(C#N)c1cccc(Oc2ccccc2)c1` (stereo not given): the Potency entry was “inactive”.
Regarding `CCCCOCCOP(=O)(OCCOCCCC)OCCOCCCC`, the Potency entry is “inactive”.
Still for that read-out and setting: next, `COc1ccc(C=O)cc1`: “inactive”.
Take `O=[N+]([O-])c1c(Cl)c(Cl)c(Cl)c(Cl)c1Cl`: the “activation” value is -0.187% (inactive).
As for `COP(=S)(OC)Oc1ccc([N+](=O)[O-])cc1`, the Potency result is “inactive”.
Consider `COC(=O)c1sccc1S(=O)(=O)NC(=O)Nc1nc(C)nc(OC)n1`, for which the Potency result was “inactive”.
Still for that read-out and setting: next, `Nc1ccncc1`: “inactive”; `CCCCCCCCCCCOC(=O)c1ccccc1C(=O)OCCCCCCCCCCC`: “inactive”.
Same read-out and setting: next, `CCCCCCCCC(=O)NCc1ccc(O)c(OC)c1`: “inactive”; `O=P(Oc1ccccc1)(Oc1ccccc1)Oc1ccccc1`: “inactive”; `CC(C)N(C(=O)SCC(Cl)=C(Cl)Cl)C(C)C`: “inactive”.
Still for that read-out and setting: to `CCN(CC)N=O` belongs “inactive”.
Consider `CC(C)(c1cc(Cl)c(O)c(Cl)c1)c1cc(Cl)c(O)c(Cl)c1`, for which the “activation” value is -3.69% (inactive).
`S=C1NCCN1`: the Potency result is “inactive”.
As to `CCC(C)(c1ccc(O)cc1)c1ccc(O)cc1`, the Potency result is “inactive”.
Still for that read-out and setting: next, `Nc1ccc(Cl)c(Cl)c1`: “inactive”.
On to `Nc1ccc(-c2ccccc2)cc1`, for which the “activation” value was 3.02% (inactive).
